Consider eight molecules from PubChem BioAssay (NCI).

Some test systems named below: NCI-H23 lung; NCI-H226 lung; NCI-H322M lung; HOP-62 NSCLC; NCI-H460 lung; HOP-92 NSCLC; NCI-H522 lung; A549/ATCC NSCLC; 786-0 renal; COLO 205 colon; DU-145 prostate; K-562 leukemia; MALME-3M melanoma; MDA-MB-231 breast; RXF 393 renal; SF-268 CNS; SF-295 CNS; SF-539 CNS; UACC-257 melanoma; M14 melanoma.
What all share (assay): NCI-60 one-dose screen, 48 h (100 = growth as untreated, 0 = no growth, -100 = all killed)
Holding throughout (details): 10 µM unless noted

Compounds without any hit were thinned out: in the full panel of roughly 83,000, 20% have a hit.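 Cells were grown in 96-well plates and exposed to the test compound at a single concentration for 48 hours; results are reported as percent growth, with values below 10 considered active.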 Unmarked numbers belong to inactive results. Calls of active or inactive are those of the source.

Take `O=C1N[C@@H]2[C@@H](O)[C@@H](O)[C@H](O)C[C@H]2c2cc3c(c(O)c21)OCCO3`: the growth was -40.9% (active) in the test on NCI-H23 lung; -11.3% (active) in the test on NCI-H226 lung; -24.3% (active) with NCI-H322M lung; -26.5% (active) in the test on HOP-62 NSCLC; 1.26% (active) in the test on NCI-H460 lung; -20.1% (active) in the test with HOP-92 NSCLC. Moreover, the growth in the test with NCI-H522 lung is -36.1% (active); in the test with A549/ATCC NSCLC, -14.3% (active); in the test with 786-0 renal, -1.5% (active); in the test with COLO 205 colon, -49% (active); in the test with DU-145 prostate it was -2.39% (active); in the test with K-562 leukemia, 1.56% (active). In addition, the growth with MALME-3M melanoma was -23.8% (active); in the test on MDA-MB-231 breast it was -24.1% (active); in the test on RXF 393 renal it was -24.2% (active); in the test on SF-268 CNS, -0.713% (active); in the test on SF-295 CNS it was -14.9% (active); in the test with SF-539 CNS it was -24.1% (active). The growth with UACC-257 melanoma is -22.2% (active); with M14 melanoma it was -45.7% (active).

In the case of `CN1CCN(C(=O)c2cc(-c3ccc4ncnc(N5CCc6cc(F)c(Cl)cc65)c4c3)cnc2N)CC1`, the growth in the test on NCI-H23 lung was 8.25% (active); in the test on NCI-H226 lung, 14.5%; with NCI-H322M lung, -8.41% (active); in the test with HOP-62 NSCLC, 12%; with NCI-H460 lung it was 8.83% (active); with HOP-92 NSCLC, -27.2% (active). The growth was 2.49% (active) with NCI-H522 lung; 3.84% (active) in the test on A549/ATCC NSCLC; 2.28% (active) with 786-0 renal; 3.92% (active) in the test on COLO 205 colon; 8.87% (active) in the test on DU-145 prostate; 11.1% with K-562 leukemia. The growth is -38.6% (active) in the test on MALME-3M melanoma; 10.5% with MDA-MB-231 breast; -48.9% (active) with RXF 393 renal; 0.525% (active) with SF-268 CNS; 0.0297% (active) in the test on SF-295 CNS; -24.3% (active) in the test on SF-539 CNS. The growth in the test with UACC-257 melanoma is 6% (active); with M14 melanoma, 1.59% (active).

Take `CCCCCCC(=O)Nc1ncc(Cc2ccc(C)cc2)s1`: the growth was 59.3% with NCI-H23 lung; 64.1% in the test with NCI-H226 lung; 58.4% in the test with NCI-H322M lung; 40.3% with HOP-62 NSCLC; 23.4% with NCI-H460 lung; 60.4% with HOP-92 NSCLC. Besides, the growth in the test with NCI-H522 lung is 22.2%; with A549/ATCC NSCLC it was 47.5%; with 786-0 renal it was 46%; in the test with COLO 205 colon it was 16.5%; in the test on DU-145 prostate, 42.2%; in the test on K-562 leukemia, 24.2%. Besides, the growth was 58.6% in the test on MALME-3M melanoma; 59.9% in the test with MDA-MB-231 breast; -7.29% (active) in the test with RXF 393 renal; 58.1% in the test with SF-268 CNS; 34.6% with SF-295 CNS; 20.6% in the test on SF-539 CNS. Also, the figures for the growth in the test with UACC-257 melanoma and in the test with M14 melanoma were 55.2% and 31.6%, respectively.

For the molecule `Nc1c(C(=O)Nc2ccncc2)sc2nc3c(cc12)CCCCC3`, the growth was 61.8% in the test with NCI-H23 lung; 72.3% with NCI-H226 lung; 99.9% in the test on NCI-H322M lung; 81.8% in the test on HOP-62 NSCLC; 81.6% in the test with NCI-H460 lung; 73% in the test with HOP-92 NSCLC. Also, the growth with NCI-H522 lung was 73.9%; in the test with A549/ATCC NSCLC it was 89.5%; in the test on 786-0 renal, 79.1%; with COLO 205 colon, 86.5%; with DU-145 prostate it was 89.2%; in the test with K-562 leukemia, 51.8%. Besides, the growth with MALME-3M melanoma was 90.6%; with MDA-MB-231 breast, 90.9%; in the test with RXF 393 renal, 84.2%; with SF-268 CNS, 99.5%; in the test on SF-295 CNS, 71.5%; with SF-539 CNS, 73.2%. Further, the growth in the test on UACC-257 melanoma was 76%; in the test with M14 melanoma it was 91.9%.

On to `CN1CCN(Cc2ccc(NC(=O)c3cncc(C#Cc4cncc5ncccc45)c3)cc2C(F)(F)F)CC1`, for which the growth is 15% in the test with NCI-H23 lung; 12.7% in the test on NCI-H226 lung; 18% in the test on NCI-H322M lung; 10.4% in the test on HOP-62 NSCLC; -47.3% (active) in the test with NCI-H460 lung; -34.9% (active) in the test on HOP-92 NSCLC. Also, the growth in the test on NCI-H522 lung was 19.7%; in the test with A549/ATCC NSCLC it was 17.7%; in the test with 786-0 renal, 38.3%; with COLO 205 colon it was -23% (active); with DU-145 prostate, 34.4%; in the test with K-562 leukemia it was -8.35% (active). The growth is -14.4% (active) in the test on MALME-3M melanoma; 5.93% (active) in the test with MDA-MB-231 breast; 8.21% (active) in the test on RXF 393 renal; 33.7% with SF-268 CNS; 32.9% in the test with SF-295 CNS; -31.8% (active) with SF-539 CNS. Also, the growth is 6.41% (active) in the test on UACC-257 melanoma and -51.1% (active) in the test on M14 melanoma.

With `COc1cc(/C=C\c2cc(/C=C\c3ccc(O)c(OC)c3)n(C(=O)CNc3ccc(Cl)cc3)n2)ccc1O`, the growth is 24% with NCI-H23 lung; 51.2% in the test on NCI-H226 lung; 39.2% in the test with NCI-H322M lung; 23.3% in the test on HOP-62 NSCLC; 6.98% (active) in the test on NCI-H460 lung; 66.9% with HOP-92 NSCLC. Moreover, the growth with NCI-H522 lung was 2.11% (active); in the test with A549/ATCC NSCLC, 19.5%; in the test on 786-0 renal, 15.7%; in the test on COLO 205 colon, 90.4%; in the test with DU-145 prostate, 27.7%; in the test with K-562 leukemia, 6.99% (active). Moreover, the growth in the test with MALME-3M melanoma is 34.2%; in the test on MDA-MB-231 breast it was 43%; in the test with RXF 393 renal, 3.29% (active); in the test on SF-268 CNS it was 25.5%; in the test with SF-295 CNS it was 72.8%; with SF-539 CNS, 8.34% (active). For the same molecule, the growth in the test with UACC-257 melanoma was 70.2%; in the test on M14 melanoma, 4.29% (active).

For the molecule `Clc1ccc(-c2nc(-c3c[nH]c4ncccc34)cs2)cc1`, the growth in the test on NCI-H23 lung was 35% [100 µM]; in the test with NCI-H226 lung, 47.7% [100 µM]; with NCI-H322M lung it was 61.7% [100 µM]; with HOP-62 NSCLC, 6.83% [100 µM] (active); in the test with NCI-H460 lung it was 72.5% [100 µM]; with HOP-92 NSCLC it was -42.4% [100 µM] (active). The growth with NCI-H522 lung was 71.7% [100 µM]; with A549/ATCC NSCLC, 55.2% [100 µM]; with 786-0 renal, 34.6% [100 µM]; in the test on COLO 205 colon it was 93.2% [100 µM]; with DU-145 prostate, 79.6% [100 µM]; in the test on K-562 leukemia, 100% [100 µM]. For the same molecule, the growth in the test with MALME-3M melanoma is 73% [100 µM]; in the test with MDA-MB-231 breast, 31.1% [100 µM]; in the test on RXF 393 renal, 18.5% [100 µM]; with SF-268 CNS, 40.9% [100 µM]; in the test on SF-295 CNS it was 18.6% [100 µM]; in the test with SF-539 CNS, 20.6% [100 µM]. The growth in the test on UACC-257 melanoma was 105% [100 µM]; in the test with M14 melanoma, 70.3% [100 µM].

Regarding `O=c1ccc2nc(C(F)(F)F)nn(-c3ccccc3)c-2c1`, the growth was 67.7% in the test on NCI-H23 lung; 77.7% in the test on NCI-H226 lung; 99.8% with NCI-H322M lung; 69% in the test with HOP-62 NSCLC; 97.3% in the test on NCI-H460 lung; 35.2% in the test with HOP-92 NSCLC. Further, the growth with NCI-H522 lung was -56% (active); in the test with A549/ATCC NSCLC, 93%; in the test on 786-0 renal it was 22.2%; in the test with COLO 205 colon, -70.7% (active); in the test with DU-145 prostate, 40.5%; with K-562 leukemia, -35.1% (active). Also, the growth in the test on MALME-3M melanoma was -41.7% (active); in the test with MDA-MB-231 breast, 61%; with RXF 393 renal it was -20.5% (active); with SF-268 CNS, 77.4%; in the test on SF-295 CNS, 91.9%; in the test on SF-539 CNS, 92.8%. Further, the growth is 35.6% with UACC-257 melanoma and 62.1% with M14 melanoma.
